The values that follow come from PubChem BioAssay AID1903 (Southern Research Specialized Biocontainment Screening …, 2009).

Hit rate of the full screen: of about 310,000 compounds, about 1,200 (0.39%) were called active. The rule behind the calls is not given here. These entries were drawn from the full list. Results with a measured potency or affinity are listed apart.

The target in the test is Large T antigen (Simian virus 40) (UniProt P03070). As to the kind of experiment: SV40 large T antigen inhibitors, biochemical (AID 1903). To be noted: SV40 large T antigen ATPase/helicase inhibition assay; at 20 µM; hits give high values.
Chain of Large T antigen (Simian virus 40) (P03070 whole entry, looked up): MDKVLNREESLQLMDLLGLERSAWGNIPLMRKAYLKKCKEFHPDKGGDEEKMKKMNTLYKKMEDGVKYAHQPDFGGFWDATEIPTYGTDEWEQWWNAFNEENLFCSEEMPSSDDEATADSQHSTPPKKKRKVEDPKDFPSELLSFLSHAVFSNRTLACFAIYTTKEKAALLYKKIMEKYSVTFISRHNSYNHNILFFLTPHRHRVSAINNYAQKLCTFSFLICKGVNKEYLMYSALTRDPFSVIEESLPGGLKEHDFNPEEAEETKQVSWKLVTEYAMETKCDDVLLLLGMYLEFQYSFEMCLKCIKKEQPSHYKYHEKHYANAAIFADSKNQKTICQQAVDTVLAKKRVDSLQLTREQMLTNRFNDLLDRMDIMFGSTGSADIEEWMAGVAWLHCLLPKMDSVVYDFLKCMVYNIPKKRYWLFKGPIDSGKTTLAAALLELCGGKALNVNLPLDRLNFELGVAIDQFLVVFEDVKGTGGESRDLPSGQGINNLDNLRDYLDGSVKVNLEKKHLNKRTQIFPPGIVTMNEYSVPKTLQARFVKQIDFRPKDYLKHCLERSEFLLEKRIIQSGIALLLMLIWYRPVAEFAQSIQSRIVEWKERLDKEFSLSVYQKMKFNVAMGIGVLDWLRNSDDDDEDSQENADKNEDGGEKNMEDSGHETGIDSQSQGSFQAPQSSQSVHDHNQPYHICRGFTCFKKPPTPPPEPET
On to `O=C(Nc1ccccc1F)c1ccccc1C(=O)Nc1ccccc1F`, for which the inhibition (in general, the change of the read-out against control, counted positive when it falls) was 14.6% (inactive).

As to `CCCCn1c(N)c(N(CCC(C)C)C(=O)CC2CCCC2)c(=O)[nH]c1=O`, the inhibition is 19.1% (inactive).

As for `COc1ccc(CC(=O)NN2C(=O)c3ccccc3C2=O)cc1`, the inhibition is 10.8% (inactive).

On to `COc1ccc2[nH]cc(CCNC(C)=O)c2c1`, for which the inhibition was -0.22% (inactive). The value for `CC(=O)NCCc1c[nH]c2ccc(OCc3ccccc3)cc12` was 17% (inactive); that for `O=C1c2ccccc2C(=O)N1CCCc1c[nH]c2ccc(Cl)cc12` was 8.17% (inactive); that for `O=C(O)Cc1c[nH]c2ccc(O)cc12` was 29.6% (inactive). For `O=C1c2ccccc2C(=O)N1CCc1c[nH]c2ccccc12`, the inhibition is 14.9% (inactive). As to `N[C@@H](Cc1c[nH]c2ccc(O)cc12)C(=O)O`, the inhibition is 20.5% (inactive). For the molecule `COc1ccccc1CCN1CCCC(CN(C)C(=O)c2ccc3nc[nH]c3c2)C1` (stereo not drawn), the inhibition is 6.91% (inactive). Consider `Cc1ccc(C)c(S(=O)(=O)N2CCCOC2CNC(=O)C(=O)NCCCn2ccnc2)c1` (stereo not drawn), for which the inhibition was 7.3% (inactive). On to `Cc1[nH][nH]c(=O)c1C=NCc1cccc(C(F)(F)F)c1`, for which the inhibition is 8.38% (inactive).

As for `CC(=N)c1c(O)c2ccccc2oc1=O`, the inhibition was 20.4% (inactive). Consider `O=C(Oc1cccc(Cl)c1)N1CCOCC1`, for which the inhibition was 7.93% (inactive). The value for `NS(=O)(=O)c1ccc(NC(=O)COC(=O)c2cccc(S(=O)(=O)N3CCCC3)c2)cc1` was 11.7% (inactive).

As to `Cc1c(NC(=O)c2cccc(-c3cc4ccccc4oc3=O)c2)cccc1-c1nc2ncccc2o1`, the inhibition was -0.4% (inactive).

On to `CCCCNc1nnc(Cc2ccc(Cl)cc2)c(=O)[nH]1`, for which the inhibition was 9.41% (inactive). Then `COc1ccc(NC2CCCN(C(=O)CCN3CCCO3)C2)cc1` (stereo not drawn), with 23% (inactive). For `O=C(CSc1ccccc1)N1CCCC(Nc2ccccc2)C1` (stereo not drawn), the inhibition is 7.87% (inactive). Then `COc1ccc(NC2CCCN(C(=O)CCCn3cncn3)C2)cc1OC` (stereo not drawn), with 33.9% (inactive); and `COc1ccc(NC2CCCN(C(=O)CCN3Cc4ccccc4C3=O)C2)cc1` (stereo not drawn), with 34.5% (inactive).

With `COc1ccc(NC2CCCN(C(=O)CSc3ccncc3)C2)cc1` (stereo not drawn), the inhibition is 31.4% (inactive). Then `O=C(CCCn1cncn1)N1CCCC(Nc2ccc(F)cc2)C1` (stereo not drawn), with 5.07% (inactive); and `COc1ccc(S(=O)(=O)Nc2cc(C(=O)NC3CCCCCC3)ccc2N2CCOCC2)cc1`, with 3.07% (inactive); and `CCc1nn(CC(=O)NCCCN2CCCC2=O)c(=O)c2cc3sccc3n12`, with -4.15% (inactive). As for `Cc1ccc(NS(=O)(=O)c2c(C)[nH]c(C)c2C(=O)N2CCCCC2)c(Cl)c1`, the inhibition was -2.05% (inactive). Then `CCOC(=O)c1ccc(NC(=O)C(=O)NCc2ccccn2)cc1`, with -2.35% (inactive); and `CC(C)(CC(=O)O)CC(=O)Nc1ccc2c(c1)ncn2CCc1ccccc1`, with 5.95% (inactive); and `COc1ccc(/C=C2\SC(=O)N=C2N)cc1OC`, with 8.84% (inactive). Consider `CCOc1cc(/C=C2\SC(N)=NC2=O)ccc1O`, for which the inhibition was 34.2% (inactive). In the case of `CC(C)(C)c1ccc(/C=C2\SC(=O)N=C2N)cc1`, the inhibition is 5.32% (inactive). Take `O=C1NC(=O)/C(=C\c2ccc(Cl)nc2)S1`: the inhibition is 8.29% (inactive).

With `NC1=NC(=O)S/C1=C\c1ccc(F)cc1`, the inhibition is 8.64% (inactive). The value for `Cc1c(N=C2NC(=O)/C(=C/c3cccc([N+](=O)[O-])c3)S2)c(=O)n(-c2ccccc2)n1C` was 4.3% (inactive); that for `Cc1c(N=C2C(=O)Nc3ccccc32)c(=O)n(-c2ccccc2)n1C` was 1.2% (inactive).

As to `COc1ccc(/C=C2/SC(=O)NC2=O)cc1`, the inhibition was 12.9% (inactive).

As for `CCN(CC)CCSc1nc(O)c(C(C)C)c(=O)[nH]1`, the inhibition was 14.1% (inactive). As for `COC(=O)[C@@H](Cc1c[nH]c2ccccc12)NC(=O)c1cc(=O)[nH]c2ccccc12`, the inhibition was 2.68% (inactive). Then `CCOc1cc(S(=O)(=O)NC2CCCC2)ccc1Cl`, with 2.79% (inactive). The value for `O=C(NCc1cccs1)C(=O)c1c[nH]c2ccccc12` was -25.6% (inactive); that for `Cc1occc1-c1nnc(SCC(=O)N2CCOCC2)o1` was 1.14% (inactive). The value for `O=S(=O)(Nc1nc2c(s1)CCCC2)c1ccc(Br)cc1` was -1.56% (inactive). `COc1ccc(/C=C(\NC(=O)c2ccccc2)C(=O)OCC2CCCN3CCCCC23)cc1OC` (stereo not drawn): the inhibition is -3.64% (inactive).

On to `COc1ccc(/C=C/C(=O)OCC(=O)Nc2cc(S(=O)(=O)N(C)C)ccc2Cl)cc1`, for which the inhibition is 3.97% (inactive). Regarding `COc1cccc(NC(=O)c2ccc(N3C(=O)C4CC=C(C)CC4C3=O)cc2)c1` (stereo not drawn), the inhibition is 7.31% (inactive). `Cc1cccc(S(=O)(=O)Nc2nc3ccccc3nc2Nc2ccc3c(c2)OCO3)c1`: the inhibition was 17.6% (inactive). With `Cc1nc2ccc(Br)cc2c2c1CC(CBr)O2` (stereo not drawn), the inhibition is 10.6% (inactive).

In the case of `O=C(O)c1cccc(Nc2c3ccccc3nc3ccccc23)c1`, the inhibition is -9.05% (inactive).

As for `Cc1ccc(O)c(Nc2c3ccccc3nc3ccccc23)c1`, the inhibition is 12.6% (inactive). Then `CCCCNC(=O)OCCNC(=O)NC`, with 7.67% (inactive). On to `COc1ccc(NC(=S)NCC2CCN(c3ccc(OC)cc3)C2)cc1` (stereo not drawn), for which the inhibition was 36.1% (inactive). With `COc1ccc(N2CCN(C(=S)Nc3cc(C)ccc3C)CC2)cc1`, the inhibition is 3.41% (inactive). As to `COc1ccc(N2CCC(CNC(=S)Nc3cc(C)ccc3C)C2)cc1` (stereo not drawn), the inhibition is 36.6% (inactive). Then `COc1ccc(N2CCN(CC(=O)Nc3c(C)cc(C)cc3C)CC2)cc1`, with 24% (inactive); and `COc1ccc(N2CCC(CNC(=S)Nc3cccc(C)c3)C2)cc1` (stereo not drawn), with 21.4% (inactive). The value for `COc1ccc(N2CCC(CNC(=S)Nc3cc(C)cc(C)c3)C2)cc1` (stereo not drawn) was 28.6% (inactive); that for `Nc1nnnn1CC(=O)N/N=C/C=C/c1ccccc1` was 13.8% (inactive). Turning to `CC(C)N=C(Nc1ccccc1)c1cccnc1`, the inhibition was -1.87% (inactive). In the case of `Cc1snc(SCc2ccc(F)cc2)c1C#N`, the inhibition is 10.8% (inactive). Then `COc1ccc(NC(=O)c2ccc(-n3cnnn3)cc2)c([N+](=O)[O-])c1`, with -1.81% (inactive).

Consider `O=C1CSC(=S)N1c1cccc(Br)c1`, for which the inhibition is 9.66% (inactive). The value for `O=c1c2c([N+](=O)[O-])cc([N+](=O)[O-])cc2nc2ccccn12` was 9.53% (inactive); that for `O=C1c2c([N+](=O)[O-])cc([N+](=O)[O-])cc2S(=O)N1Cc1ccccc1` (stereo not drawn) was 11.3% (inactive).
